# Screening results from PubChem.
# RN4220 kill: S. aureus RN4220 growth inhibition. inhibition, % (no concentration beside the values). OD600, 16 h. 0.33% of 330,000 active; in the data active = inhibition above about 85%;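 also: plate controls were untreated cells for no effect and reference antibiotic for full effect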
# PfHsp40 rescue: restores yeast growth despite PfHsp40 toxicity. S. cerevisiae expressing PfHsp40, growth rescue, ATP luminescence. growth rescue, % at 12.5 µM. 0.68% of 340,000 active. AID 504582; in the data active = growth rescue above about 28%, passing the limit was not always enough; inconclusive = no clear call, values can overlap the other calls;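 also: yeast W303a lacking pdr1 and pdr3 grown in galactose medium; growth measured after three days at 30 °C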
# Mtb hypoxia rep: Mtb hypoxia fluorescent reporter inhibition; fluorescence inhibition, % (concentration not given with the values); 0.1% of 300,000 active; AID 1159583; M. tuberculosis hypoxia-regulated fluorescent reporter, fluorescence; in the data active = fluorescence inhibition mostly above about 23%, no sharp cut-off; inactive = mostly below about 17%
# BH1578 lux ind: inducers of Vibrio cholerae quorum light production without autoinducers; V. cholerae BH1578 lux reporter, luminescence, 6 h; activation, % at 18.7 µM; 0.16% of 350,000 active; AID 588436; in the data active = activation mostly above about 9.7%, no sharp cut-off; inconclusive = no clear call, values can overlap the other calls; inactive = mostly below about 3.7%
# CCHF vOTU inh: CCHFV vOTU protease inhibition; Pep-AMC fluorescence; inhibition, % at 11.5 µM; 0.55% of 370,000 active; AID 651958; in the data active = inhibition above about 30%; also: 0% = vehicle wells with enzyme and 100% = no enzyme wells
# Sa ugtP lethal: kills S. aureus RN4220 lacking UgtP | S. aureus RN4220 ugtP deletion, OD600 growth, 16 h | growth inhibition, % (test concentration not listed) | 0.54% of 330,000 active | AID 1259309; in the data active = growth inhibition above about 68%;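 also: plate controls were untreated wells for no effect and antibiotic for full effect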
# Active calls of the source: *; i = inactive; u = inconclusive; x = no result shown. Shown are actives, neighbours in structure and some others; about 1.7% of the full set was active somewhere.
SMILES,RN4220 kill,PfHsp40 rescue,Mtb hypoxia rep,BH1578 lux ind,CCHF vOTU inh,Sa ugtP lethal
CCOCCCNC(=O)C1(O)c2cc(Br)ccc2NC(=O)N1c1ccc(OCC)cc1 (stereo not given),-4,51*,4,-1,0,-3
Cc1ccc(C=N/N=C2/NC(=O)C(CC(=O)Nc3ccc(Cl)cc3)S2)o1 (stereo not given),3,x,7,x,x,3
COc1ccccc1-c1cc(C(=O)NN=Cc2ccc(C)o2)c2ccccc2n1,-2,x,12,x,x,9
Fc1ccc(NC(=S)NCCc2ccc(Cl)cc2)cc1,-2,0,12,i,-3,-12
CSc1ccc(C=NNC(=O)C[n+]2ccccc2)cc1,-1,x,2,x,x,-2
COc1cc(NC(=O)CSc2ccc(-c3ccccn3)nn2)cc(OC)c1,1,221*,9,0,11,-2
CCCCCCCCCn1ccc(=N)cc1,-1,1,13,-1,-6,100*
CC(=NN=C1NC(=O)CC(C(=O)O)S1)c1ccccc1 (stereo not given),10,x,7,x,x,-3
COC(=O)C(NC(=O)OC1C(=O)c2ccc(OC)cc2OC1c1cccc(C(F)(F)F)c1)C(C)C (stereo not given),5,x,6,x,x,3
CCC1CCCCN1c1ccc([N+](=O)[O-])cc1C=NNC(=O)Cn1c2ccccc2c(=O)c2ccccc21 (stereo not given),3,x,3,x,x,-4
Cc1ccc(C)c(NS(=O)(=O)c2ccc(NC(=O)CSc3ccc(Cl)cc3)cc2)c1,-2,-2,-11,0,-3,-25
CCC(C)Sc1ccc(C2C3C(=O)N(C)C(=O)C3[C@]3(C(=O)OC)CCCN23)cc1 (stereo not given in full),7,x,16,x,x,-1
COCCNC(=S)N1CCC(C(=O)c2ccc(C)cc2)CC1,6,48*,11,i,-8,8
Cc1cc(C)n(N=Cc2cc([N+](=O)[O-])ccc2O)c(=O)c1,89*,x,-2,x,x,76
CCOC(=O)c1cccc2c1-c1ccccc1C2=NO,-1,x,1,x,x,88*
CCOC(=O)c1ccc(NC=CC(=O)C(C)(C)C)cc1,6,x,4,x,x,-1
Cc1cc(N2CCOCC2)n2ncc(-c3ccc(Cl)cc3)c2n1,1,0,6,-1,1,58
Cc1ccc(CSCC(=O)NN=Cc2ccc(OCC(=O)Nc3ccc(C)cc3)cc2)cc1,-14,x,5,x,x,-16
Cn1c(SCc2ccccc2)nccc1=O,4,0,-2,-6,2,-2
O=C(CCc1ccccc1)NNC(=S)NC(=O)c1ccccc1,40,314*,4,-1,-2,9
Cc1nn(CCC#N)c2nc(-c3ccccc3)cc(C(F)(F)F)c12,5,1,x,i,2,5
Cc1noc(C)c1S(=O)(=O)N(C)CC1Oc2ccc(NC(=O)C3CC3)cc2C(=O)N(C(C)CO)CC1C (stereo not given),5,x,1,x,x,-7
O=C1CC(O)(C(F)(F)F)Oc2c1ccc1ccccc21 (stereo not given),54,54*,3,i,-26,41
O=c1[nH]c(Nc2ccc(F)cc2)cc2ccccc12,-1,-1,5,-1,105*,-9
CCCCCOc1ccc(CSc2n[nH]c(C)n2)cc1,-1,271*,-7,1,-3,9
SMILES,RN4220 kill,PfHsp40 rescue,Mtb hypoxia rep,BH1578 lux ind,CCHF vOTU inh,Sa ugtP lethal
Clc1ccc(C(Cn2ccnc2)OCc2csc3c(Cl)cccc23)c(Cl)c1 (stereo not given),99*,80*,8,-1,13,96*
Cc1c(Cl)cccc1-c1ccc(/C=N/n2cnnc2)o1,x,-1,x,27*,16,x
CCC1(CC)C(=O)NC(=Nc2cccc(C(F)(F)F)c2)NC1=O,3,111*,-14,0,-1,3
Cn1cc(C(=O)N/N=C/C=C/c2ccccc2)ccc1=O,x,51*,x,i,12,x
CCCOc1nc(SCCC)nc2c1cnn2-c1ccccc1,-5,-1,-4,-1,-3,93*
Oc1ccc(N=Nc2c(O)ccc3ccccc23)cc1,86*,5,11,i,6,98*
Cc1ccc(S(=O)(=O)N(CC(=O)NN=Cc2cccc3c2OCCO3)c2ccccc2F)cc1,-1,x,x,x,x,2
CCCCCCCCCC(=O)NNC(=O)c1c(O)c2ccccc2n(CC)c1=O,97*,0,4,0,0,101*
CCCCCCCCCCCCCCCC(O)C(N)CO (stereo not given),100*,1,4,0,12,100*
Cc1ccc(-c2nc3ccc([N+](=O)[O-])cc3[nH]2)cc1,-1,111*,19,-1,4,-9
O=C(O)C1=CC(c2ccccc2)CC(OCCCCO)O1 (stereo not given),9,x,6,x,x,4
Cc1ccc(SC/C(O)=C(\C#N)c2nc3ccccc3s2)cc1,x,0,x,i,11,x
O=[N+]([O-])c1ccc(NN=C(c2ccccc2)c2ccccc2)nc1,3,55*,5,1,3,19
CCC(C)NCCOc1ccccc1C (stereo not given),x,1,x,24*,-6,x
COc1ccc(C(=O)Cn2nc(CNc3ccc(Br)cc3)[n+]3c2CCCCC3)cc1,99*,-1,x,-1,-6,98*
Cc1ccc(NC2=CC(=NS(=O)(=O)c3cccs3)c3ccccc3C2=O)cc1,20,x,-3,x,x,-17
CC=CC(=O)Nc1cccc(C2=NOC3(C2)CC(C(N)=O)N(C(=O)COc2ccc(Cl)cc2)C3)c1 (stereo not given),3,x,3,x,x,2
C=CCN(CC=C)C(=S)NC(=O)c1ccc(C)c(Br)c1,13,296*,4,-5,-6,-5
Cc1csc(-c2cnn(-c3ccccc3)c2NC(=O)c2ccc(C(F)(F)F)cc2)n1,2,46*,-4,i,-2,-13
C[C@@H]1CN([C@@H](C)CO)C(=O)CCCn2nncc2CO[C@@H]1CN(C)C(=O)Nc1ccccc1C(F)(F)F,x,x,x,-2,27,x
CN(C)CCSc1nc2cc(S(=O)(=O)N3CCCCC3)ccc2o1,5,0,35*,i,-4,5
O=C1CCN(C(=O)CCCn2c(=O)oc3ccccc32)CC1,-3,-1,9,1,-12,4
CCC[C@@H](CN1CCC[C@H]1CN1C(N)=NC[C@H]1C(C)C)N1C[C@@H]([C@H](C)CC)N(CCCC2CCCC2)C1=N,-4,2,11,-1,5,-7
CCCCCCOc1ccc(CN2CCN(C)CC2)cc1,0,-1,10,-1,-7,86*
COc1ccccc1C(=O)NNC(=S)NC(=O)c1sc2ccccc2c1Cl,18,0,11,0,-5,-3
COc1ccc2c(c1)OC[C@H]1[C@H]2N2C(=O)c3cc(OC)c(OC)cc3NC(=O)[C@@]2(C)[C@H]1c1ccccc1,x,44*,x,-1,-4,x
O=C(NN=Cc1ccc(N2CCOCC2)cc1)C1CC1,4,x,4,x,x,2
